The text below walks through data of PubChem BioAssay (EPA / NIEHS).

Read-out in test [1]: Interleukin-1 alpha (IL1a), IL1A (gene 3552)
Briefly: BSK_LPS_IL1a: BioMAP Diversity Plus: LPS Assay for Interleukin-1 alpha (IL1a) Biomarker Activity (AID 2283080). Particulars: primary human HUVEC with PBMC; actives raise or lower the signal. In a few lines: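 Human umbilical vein endothelial cells co-cultured with PBMC and stimulated with LPS; IL-1a measured by ELISA 24 h after dosing. Bidirectional fitting against DMSO; cytotoxicity checked by SRB staining in parallel cultures.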

Read-out in test [2]: Monocyte Chemoattractant Protein-1 (MCP1), CCL2 (gene 6347)
Briefly: BSK_LPS_MCP1: BioMAP Diversity Plus: LPS Assay for Monocyte Chemoattractant Protein-1 (MCP1) Biomarker Activity (AID 2283081).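 On AC50: secreted MCP-1 protein quantified by ELISA in culture supernatant.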 Conditions: primary human HUVEC with PBMC; actives raise or lower the signal. The gist of the method:
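Human umbilical vein endothelial cells co-cultured with PBMC, LPS-stimulated; secreted MCP-1 measured by ELISA 24 h after compound addition. Bidirectional curve fitting against DMSO baseline; SRB total-protein staining in parallel cultures for cytotoxicity.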

The nature of test [3]: BSK_LPS_PGE2: BioMAP Diversity Plus: LPS Assay for Prostaglandin E2 (PGE2) Biomarker Activity (AID 2283082). Conditions: primary human HUVEC with PBMC; actives raise or lower the signal. The gist of the method: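 Endpoint derived from bidirectional curve fitting versus DMSO of ELISA-measured PGE2 in LPS-stimulated human primary vascular co-culture (HUVEC with PBMC) harvested at 24 h.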

Read-out in test [4]: Macrophage colony-stimulating factor (MCSF), CSF1 (gene 1435)
Nature of the test: BSK_LPS_MCSF: BioMAP Diversity Plus: LPS Assay for Macrophage colony-stimulating factor (MCSF) Biomarker Activity (AID 2283083). Particulars: primary human HUVEC with PBMC; actives raise or lower the signal. The gist of the method:
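HUVEC–PBMC co-culture, M-CSF measured by ELISA 24 h after chemical dosing. Fitted in both directions relative to DMSO as negative control; overt cytotoxicity assessed by SRB total-protein staining in parallel cultures.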

Read-out in test [5]: Tissue Factor, F3 (gene 2152)
Briefly: BSK_LPS_TissueFactor: BioMAP Diversity Plus: LPS Assay for Tissue Factor Biomarker Activity (AID 2283084). Conditions: primary human HUVEC with PBMC; actives raise or lower the signal. The gist of the method: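 Human umbilical vein endothelial cells co-cultured with PBMC were dosed with compound. Cell-surface CD142 was measured by ELISA 24 h later. Activity was fitted bidirectionally against DMSO, with SRB total-protein staining in parallel cultures for cytotoxicity.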

Read-out in test [6]: Tumor necrosis factor (Homo sapiens) (UniProt P01375)
Nature of the test: BSK_LPS_TNFa: BioMAP Diversity Plus: LPS Assay for Tumour Necrosis Factor alpha (TNFa) Biomarker Activity (AID 2283085).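 On AC50: TNFa protein level quantified by ELISA in the co-culture.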 Particulars: primary human HUVEC with PBMC; actives raise or lower the signal. In a few lines:
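Primary human vascular co-culture of HUVEC and PBMC; TNFa ELISA 24 h after treatment, analysed as increase or decrease relative to DMSO control.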

Read-out in test [7]: Vascular cell adhesion molecule 1 (VCAM1), VCAM1 (gene 7412)
Nature of the test: BSK_LPS_VCAM1: BioMAP Diversity Plus: LPS Assay for Vascular cell adhesion molecule 1 (VCAM1) Biomarker Activity (AID 2283086). Particulars: primary human HUVEC with PBMC; actives raise or lower the signal. In a few lines:
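Primary human vascular co-culture (umbilical vein endothelium plus PBMC) stimulated with LPS received chemical; 24 h later VCAM-1 was read by ELISA. Overt cytotoxicity was assessed by sulforhodamine B staining of parallel cultures at the same time point.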

Read-out in the next test: CD38, CD38 (gene 952)
Briefly: BSK_SAg_CD38: BioMAP Diversity Plus: SAg Assay for CD38 Biomarker Activity (AID 2283087). Particulars: primary human HUVEC with PBMC; actives raise or lower the signal. The gist of the method:
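Fluorescence ELISA of cell-surface CD38 served as the read-out, with either increase or decrease fitted against DMSO controls. Cells were a human umbilical vein endothelium plus PBMC co-culture under SEB/TSST-1 stimulation, measured 24 h after dosing.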

Test [8] in a line: BSK_LPS_SRB: Viability Assessment in the BioMAP Diversity Plus: LPS Assay (AID 2283079).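 Further: total protein by sulforhodamine B absorbance as a cytotoxicity measure; measured one day after compound addition; fitted in both directions against DMSO so loss or gain of signal counts.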 Conditions: primary human HUVEC with PBMC. In a few lines: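 Co-culture of human umbilical vein endothelial cells and PBMC, read 24 h after dosing. Total protein by 0.1% SRB staining after 10% TCA fixation, absorbance at 560 nm; bidirectional fit against DMSO.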
Read-out in a further test: CD40, CD40 (gene 958)
Nature of the test: BSK_SAg_CD40: BioMAP Diversity Plus: SAg Assay for CD40 Biomarker Activity (AID 2283088). Conditions: primary human HUVEC with PBMC; actives raise or lower the signal. The gist of the method:
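HUVEC plus PBMC co-culture, superantigen-activated, with CD40 read by ELISA 24 h after dosing. Curves fitted in both directions against DMSO. Overt cytotoxicity checked by parallel SRB total-protein staining.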

The source made the active and inactive calls. How the source made its calls: active means hit-call score of the fitted dose curve at least 0.9, where 1 is the maximum; inactive means score below 0.9.

Chain of Tumor necrosis factor (Homo sapiens) (P01375 whole entry, looked up): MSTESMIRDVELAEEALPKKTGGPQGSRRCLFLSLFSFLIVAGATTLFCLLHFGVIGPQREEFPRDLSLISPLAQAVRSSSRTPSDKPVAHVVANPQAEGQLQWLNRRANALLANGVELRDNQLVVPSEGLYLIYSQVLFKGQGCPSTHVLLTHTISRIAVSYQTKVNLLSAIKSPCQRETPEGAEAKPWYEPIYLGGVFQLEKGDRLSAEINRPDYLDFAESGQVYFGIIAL

`CC(C)(c1ccccc1)c1ccc(O)c(C(C)(C)c2ccccc2)c1`: the AC50 in test [1] was 11.1 µM (active); in test [2], 10.1 µM (active); in test [4], 9.66 µM (active); in test [5], 12.6 µM (active); in [6], 12.3 µM (active); in test [7] it was 12.9 µM (active). In addition, the AC50 in the test with CD38, CD38 (gene 952) was 10.5 µM (active). In test [3], the outcome was inactive.
Consider `O=C1C2(Cl)C3(Cl)C4(Cl)C(Cl)(Cl)C5(Cl)C3(Cl)C1(Cl)C5(Cl)C24Cl` (stereo not given), for which the AC50 in [8] is 6.4 µM (active); in [1] it was 7.55 µM (active); in [2], 10.7 µM (active); in test [3], 9.92 µM (active); in test [4], 10.6 µM (active); in test [5] it was 12 µM (active). In addition, the AC50 is 11.6 µM (active) in [6]; 7.7 µM (active) with CD38, CD38 (gene 952); 8.7 µM (active) in the test with CD40, CD40 (gene 958).
As for `O=[N+]([O-])c1ccc2c3c(cccc13)CC2`, the result in [8], in [1], in test [3], in test [4], in test [5] and in test [6] was inactive. Besides, the outcome in test [7] was inactive. The AC50 in the test with CD38, CD38 (gene 952) was 20 µM (active).
Turning to `CC(C)CCCCCCOC(=O)c1ccccc1C(=O)OCCCCCCC(C)C`, the outcome in test [8], in test [1], in test [3], in test [4], in [5] and in test [6] was inactive. In addition, the outcome in test [7] is “inactive”; in the test with CD38, CD38 (gene 952), “inactive”; with CD40, CD40 (gene 958) it was “inactive”.
As to `Oc1ccc(-c2ccccc2)cc1`, the outcome in test [8], in test [1], in [3], in test [4], in test [5] and in test [6] was inactive. For the same molecule, the outcome in [7] is “inactive”; with CD38, CD38 (gene 952), “inactive”; in the test with CD40, CD40 (gene 958) it was “inactive”.
On to `CCCCCCCCc1ccc(O)cc1`, for which the AC50 was 34.1 µM (active) in [8]; 31 µM (active) in test [1]; 3.96 µM (active) in [3]; 30.8 µM (active) in test [4]; 38.1 µM (active) in test [5]; 33.6 µM (active) in test [6]. In the test with CD38, CD38 (gene 952), the AC50 is 31.2 µM (active).
Take `O=C(O)C(F)(F)C(F)(F)C(F)(F)C(F)(F)C(F)(F)C(F)(F)F`: the result in [8], in test [1], in test [3], in test [4], in test [5] and in test [6] was inactive. In addition, the outcome in [7] is “inactive”; with CD38, CD38 (gene 952), “inactive”.
On to `CCSC(C)CC1CC(=O)C(C(CC)=NOC/C=C/Cl)=C(O)C1` (stereo not given), for which the result in test [8], in test [1], in test [2], in test [3], in [4] and in test [5] was inactive. For the same molecule, the outcome in [6] was “inactive”; with CD38, CD38 (gene 952), “inactive”; with CD40, CD40 (gene 958) it was “inactive”.
For `COC(=O)Cc1ccccc1`, the result in [8], in test [1], in [3], in test [4], in [5] and in test [6] was inactive. Also, the outcome is “inactive” in test [7] and “inactive” with CD38, CD38 (gene 952).
Take `O=C(O)CCC(F)(C(F)(F)F)C(F)(F)F`: the result in test [8], in [1], in [3], in test [4], in test [5] and in test [6] was inactive. The result with CD38, CD38 (gene 952) was inactive.
Regarding `O=C(OC1CCCCC1)c1ccccc1C(=O)OC1CCCCC1`, the AC50 in test [8] was 20.9 µM (active); in test [1], 20.9 µM (active); in test [4] it was 14.6 µM (active); in test [5], 20.9 µM (active); in [6], 26.5 µM (active); with CD38, CD38 (gene 952) it was 33.3 µM (active). In test [3], the result was inactive.
With `CCCCC(CC)CO[N+](=O)[O-]` (stereo not given), the result in [8], in [1], in test [3], in test [4], in test [5] and in test [6] was inactive. Also, the outcome in the test with CD38, CD38 (gene 952) was inactive.
On to `ClCC(Cl)CCl`, for which the result in test [8], in test [1], in test [2], in [3], in test [4] and in test [5] was inactive. In addition, the outcome is “inactive” in test [6]; “inactive” with CD38, CD38 (gene 952); “inactive” with CD40, CD40 (gene 958).
On to `CCN1CCC2(CC1)COc1cc3c(cc12)N(C(=O)c1ccc(-c2ccc(-c4nnc(C)o4)cc2C)cc1)CC3`, for which the AC50 in [8] is 14.7 µM (active); in test [1] it was 9.03 µM (active); in test [2], 16.8 µM (active); in test [4], 16.7 µM (active); in test [5] it was 18.7 µM (active); in test [6], 14.3 µM (active). For the same molecule, the AC50 with CD38, CD38 (gene 952) is 12.8 µM (active). Besides, the outcome in [3] was inactive.
On to `C=CC(=O)OCCCCCC(C)C`, for which the outcome in test [8], in test [1], in [3], in test [4], in test [5] and in test [6] was inactive. Moreover, the outcome in test [7] was “inactive”; with CD38, CD38 (gene 952), “inactive”.
Regarding `CC12CC1(C)C(=O)N(c1cc(Cl)cc(Cl)c1)C2=O` (stereo not given), the outcome in test [8], in test [1], in test [2], in test [3], in test [4] and in [5] was inactive. In addition, the outcome in test [6] was “inactive”; with CD38, CD38 (gene 952), “inactive”; in the test with CD40, CD40 (gene 958) it was “inactive”.
